Assay results taken from PubChem BioAssay.

target: Torsin-1A (Homo sapiens) (UniProt O14656); assay: torsin A mutant lysate binding on microarrays – cell lysate, small-molecule microarray, COS7 lysate, 635/667 nm fluorescence, primary screen (AID 1150); conditions: COS7 hTOR1A mutant lysate, 635 nm fluorescence, higher = more signal;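 also: score pools 667 nm emission and signal to noise measuring lysate protein binding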
Sequence (O14656 whole entry, looked up): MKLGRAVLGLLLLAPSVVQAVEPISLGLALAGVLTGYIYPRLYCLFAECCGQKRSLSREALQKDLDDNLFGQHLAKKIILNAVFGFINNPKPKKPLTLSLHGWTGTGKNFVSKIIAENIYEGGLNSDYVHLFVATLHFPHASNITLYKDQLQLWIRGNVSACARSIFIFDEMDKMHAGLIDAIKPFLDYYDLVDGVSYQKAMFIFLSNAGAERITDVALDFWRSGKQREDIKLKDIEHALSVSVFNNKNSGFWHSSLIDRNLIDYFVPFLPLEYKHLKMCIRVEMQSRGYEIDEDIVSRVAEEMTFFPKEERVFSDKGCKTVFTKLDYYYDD

SMILES	composite z-score
NCCCCCNC(=O)[C@@H]1C[C@@H]2C(=O)N3CCC[C@H]3C(=O)N2[C@@H]1c1cccc(OCCO)c1	1.36
C=CC[C@]1(C(=O)NCc2ccccc2)N=C(c2ccc(OCCCO)cc2)O[C@H]1c1ccccc1	1.39
COCCOC(=O)N1C(=O)[C@@]2(c3cc(C#CCNC(N)=O)ccc31)[C@H](c1ccc(O)cc1)N1[C@H](c3ccccc3)[C@H](c3ccccc3)OC(=O)[C@H]1[C@@H]2C(=O)N1CCCCCCC1	0.527
O=C1[C@H]2[C@H]3[C@H](O)[C@H](O)CC(=NO[C@@H]4O[C@H](CO)[C@@H](O)[C@H](O)[C@H]4O)[C@@H]3CC[C@H]2C(=O)N1Cc1ccc2c(c1)OCO2	0.254
O=C1[C@H]2[C@H]3[C@H](O)[C@H](O)CC(=NOCc4ccccc4)[C@@H]3CC[C@H]2C(=O)N1C1CCCCC1	-0.47
O=C1[C@H]2[C@H]3[C@H](O)[C@H](O)CC(=NO[C@@H]4O[C@H](CO)[C@@H](O)[C@H](O)[C@H]4O)[C@H]3CC[C@H]2C(=O)N1Cc1ccc2c(c1)OCO2	0.181
O=C(NN=C1C[C@@H](O)[C@@H](O)[C@@H]2[C@@H]3C(=O)N(c4cccc(Oc5ccccc5)c4)C(=O)[C@@H]3CC[C@H]12)OCc1ccccc1	-0.104
CC(C)CON=C1C[C@@H](O)[C@@H](O)[C@@H]2[C@@H]3C(=O)N([C@@H](C)c4ccccc4)C(=O)[C@@H]3CC[C@H]12	0.477
CC(=O)O[C@H]1C2=C(C(=O)[C@@H]3O[C@@H]31)[C@H]1C(C)O[C@@H]2[C@@]23C(=O)[C@@H]4O[C@@H]4[C@@H](O)C2=CO[C@H](C)[C@@H]13 (some centres undefined)	0.0652
